Measured values published in the supplement of paper PMC4466140.

Key:
Assay in all cases: SPOT peptide array binding signal intensity (averaged, normalized) (arbitrary units (background-subtracted, floor 0; scale differs between SH3 domains)); higher = stronger binding of the SH3 domain to the peptide
AgAbp1 = target: AgAbp1
Method in brief: (§1)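 Binding signal is given in arbitrary units that differ between domains and is the normalized, background-subtracted spot intensity averaged across replicates. Each GST-SH3 fusion from one of four yeast species was made in E. coli BL21(DE3), purified on glutathione Sepharose and incubated at 10 μg/ml overnight at 4°C on cellulose-bound synthetic 15-mer peptides in which cysteines were replaced by serines. Detection used anti-GST antibody, an HRP anti-mouse secondary and luminol, followed by imaging and Genespotter quantification.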

AgBbc1 = target: AgBbc1
Method in brief: as §1

AgBem1-D1 = target: AgBem1-D1
Method in brief: as §1

AgBzz1-D1 = target: AgBzz1-D1
Method in brief: as §1

AgBzz1-D2 = target: AgBzz1-D2
Method in brief: as §1

AgCyk3 = target: AgCyk3
Method in brief: as §1

AgFus1 = target: AgFus1
Method in brief: as §1

AgHof1 = target: AgHof1
Method in brief: as §1

AgHse1 = target: AgHse1
Method in brief: as §1

AgLsb1 = target: AgLsb1
Method in brief: as §1

AgLsb4 = target: AgLsb4
Method in brief: as §1

AgMyo5 = target: AgMyo5
Method in brief: as §1

AgNbp2 = target: AgNbp2
Method in brief: as §1

AgRvs167 = target: AgRvs167
Method in brief: as §1

AgSho1 = target: AgSho1
Method in brief: as §1

AgSla1-D1-D2 = target: AgSla1-D1-D2
Method in brief: as §1

AgSla1-D3 = target: AgSla1-D3
Method in brief: as §1

CaAbp1-D1 = target: CaAbp1-D1
Method in brief: as §1

CaAbp1-D2 = target: CaAbp1-D2
Method in brief: as §1

CaBbc1 = target: CaBbc1
Method in brief: as §1

CaBem1-D1 = target: CaBem1-D1
Method in brief: as §1

CaBzz1-D1 = target: CaBzz1-D1
Method in brief: as §1

CaBzz1-D2 = target: CaBzz1-D2
Method in brief: as §1

CaCyk3 = target: CaCyk3
Method in brief: as §1

CaFus1 = target: CaFus1
Method in brief: as §1

CaHof1 = target: CaHof1
Method in brief: as §1

CaHse1 = target: CaHse1
Method in brief: as §1

CaLsb1 = target: CaLsb1
Method in brief: as §1

CaLsb4 = target: CaLsb4
Method in brief: as §1

CaMyo5 = target: CaMyo5
Method in brief: as §1

SpBzz1-D2 = target: SpBzz1-D2
Method in brief: as §1

SpCyk3 = target: SpCyk3
Method in brief: as §1

SpHof1 = target: SpHof1
Method in brief: as §1

SpHof1-2 = target: SpHof1-2
Method in brief: as §1

SpHof1-3 = target: SpHof1-3
Method in brief: as §1

SpHse1 = target: SpHse1
Method in brief: as §1

SpLsb1 = target: SpLsb1
Method in brief: as §1

SpLsb4 = target: SpLsb4
Method in brief: as §1

SpMyo1 = target: SpMyo1
Method in brief: as §1

SpNbp2 = target: SpNbp2
Method in brief: as §1

SpPex13 = target: SpPex13
Method in brief: as §1

SpRvs167 = target: SpRvs167
Method in brief: as §1

SpSla1-D1-D2 = target: SpSla1-D1-D2
Method in brief: as §1

SpSla1-D3 = target: SpSla1-D3
Method in brief: as §1

CaNbp2 = target: CaNbp2
Method in brief: as §1

CaRvs167 = target: CaRvs167
Method in brief: as §1

CaRvs167-3 = target: CaRvs167-3
Method in brief: as §1

CaSho1 = target: CaSho1
Method in brief: as §1

CaSla1-D1-D2 = target: CaSla1-D1-D2
Method in brief: as §1

CaSla1-D3 = target: CaSla1-D3
Method in brief: as §1

ScAbp1 = target: ScAbp1
Method in brief: as §1

ScBbc1 = target: ScBbc1
Method in brief: as §1

ScBem1-D1 = target: ScBem1-D1
Method in brief: as §1

ScBzz1-D1 = target: ScBzz1-D1
Method in brief: as §1

ScBzz1-D2 = target: ScBzz1-D2
Method in brief: as §1

ScCyk3 = target: ScCyk3
Method in brief: as §1

ScFus1 = target: ScFus1
Method in brief: as §1

ScHof1 = target: ScHof1
Method in brief: as §1

ScHse1 = target: ScHse1
Method in brief: as §1

ScLsb1 = target: ScLsb1
Method in brief: as §1

ScLsb2 = target: ScLsb2
Method in brief: as §1

ScLsb3 = target: ScLsb3
Method in brief: as §1

ScLsb4 = target: ScLsb4
Method in brief: as §1

ScMyo3 = target: ScMyo3
Method in brief: as §1

ScMyo5 = target: ScMyo5
Method in brief: as §1

ScNbp2 = target: ScNbp2
Method in brief: as §1

ScPex13 = target: ScPex13
Method in brief: as §1

ScRvs167 = target: ScRvs167
Method in brief: as §1

ScSho1 = target: ScSho1
Method in brief: as §1

ScSla1-D1-D2 = target: ScSla1-D1-D2
Method in brief: as §1

ScSla1-D3 = target: ScSla1-D3
Method in brief: as §1

SpAbp1-D1 = target: SpAbp1-D1
Method in brief: as §1

SpBbc1 = target: SpBbc1
Method in brief: as §1

SpBzz1-D1 = target: SpBzz1-D1
Method in brief: as §1

B1: unnamed (peptide)
chain: VNFRRIPTGPDSPPT
SPOT peptide array binding signal intensity (AgAbp1): ≤ 0
SPOT peptide array binding signal intensity (AgBbc1): 2.5
SPOT peptide array binding signal intensity (AgBem1-D1): 13
SPOT peptide array binding signal intensity (AgBzz1-D1): 23
SPOT peptide array binding signal intensity (AgBzz1-D2): 258
SPOT peptide array binding signal intensity (AgCyk3): ≤ 0
SPOT peptide array binding signal intensity (AgFus1): 45
SPOT peptide array binding signal intensity (AgHof1): 6
SPOT peptide array binding signal intensity (AgHse1): 132
SPOT peptide array binding signal intensity (AgLsb1): 0.5
SPOT peptide array binding signal intensity (AgLsb4): 5
SPOT peptide array binding signal intensity (AgMyo5): ≤ 0
SPOT peptide array binding signal intensity (AgNbp2): ≤ 0
SPOT peptide array binding signal intensity (AgRvs167): 3.17
SPOT peptide array binding signal intensity (AgSho1): 1
SPOT peptide array binding signal intensity (AgSla1-D1-D2): ≤ 0
SPOT peptide array binding signal intensity (AgSla1-D3): 0.5
SPOT peptide array binding signal intensity (CaAbp1-D1): ≤ 0
SPOT peptide array binding signal intensity (CaAbp1-D2): ≤ 0
SPOT peptide array binding signal intensity (CaBbc1): 6.75
SPOT peptide array binding signal intensity (CaBem1-D1): 6
SPOT peptide array binding signal intensity (CaBzz1-D1): 41
SPOT peptide array binding signal intensity (CaBzz1-D2): 16.5
SPOT peptide array binding signal intensity (CaCyk3): 6
SPOT peptide array binding signal intensity (CaFus1): 141
SPOT peptide array binding signal intensity (CaHof1): ≤ 0
SPOT peptide array binding signal intensity (CaHse1): 3.5
SPOT peptide array binding signal intensity (CaLsb1): ≤ 0
SPOT peptide array binding signal intensity (CaLsb4): 18.5
SPOT peptide array binding signal intensity (CaMyo5): 0.5

B2: unnamed (peptide)
chain: LLGRKRPVMERVVDI
SPOT peptide array binding signal intensity (SpBzz1-D2): ≤ 0
SPOT peptide array binding signal intensity (SpCyk3): 1
SPOT peptide array binding signal intensity (SpHof1): 104
SPOT peptide array binding signal intensity (SpHof1-2): 9.5
SPOT peptide array binding signal intensity (SpHof1-3): 29.5
SPOT peptide array binding signal intensity (SpHse1): 470
SPOT peptide array binding signal intensity (SpLsb1): 0.5
SPOT peptide array binding signal intensity (SpLsb4): 140
SPOT peptide array binding signal intensity (SpMyo1): 5
SPOT peptide array binding signal intensity (SpNbp2): 99.5
SPOT peptide array binding signal intensity (SpPex13): 16
SPOT peptide array binding signal intensity (SpRvs167): 14.3
SPOT peptide array binding signal intensity (SpSla1-D1-D2): ≤ 0
SPOT peptide array binding signal intensity (SpSla1-D3): 35

B3: unnamed (peptide)
chain: PSRRDSLSIPRAVDA
SPOT peptide array binding signal intensity (AgAbp1): ≤ 0
SPOT peptide array binding signal intensity (AgBbc1): 41.5
SPOT peptide array binding signal intensity (AgBem1-D1): 56
SPOT peptide array binding signal intensity (AgBzz1-D1): 17
SPOT peptide array binding signal intensity (AgBzz1-D2): 30
SPOT peptide array binding signal intensity (AgCyk3): ≤ 0
SPOT peptide array binding signal intensity (AgFus1): 5
SPOT peptide array binding signal intensity (AgHof1): 10
SPOT peptide array binding signal intensity (AgHse1): 14.5
SPOT peptide array binding signal intensity (AgLsb1): 13.5
SPOT peptide array binding signal intensity (AgLsb4): 2.5
SPOT peptide array binding signal intensity (AgMyo5): ≤ 0
SPOT peptide array binding signal intensity (AgNbp2): 6
SPOT peptide array binding signal intensity (AgRvs167): 1.67
SPOT peptide array binding signal intensity (AgSho1): ≤ 0
SPOT peptide array binding signal intensity (AgSla1-D1-D2): 0.5
SPOT peptide array binding signal intensity (AgSla1-D3): 0.5
SPOT peptide array binding signal intensity (CaAbp1-D1): ≤ 0
SPOT peptide array binding signal intensity (CaAbp1-D2): 25
SPOT peptide array binding signal intensity (CaBbc1): 354
SPOT peptide array binding signal intensity (CaBem1-D1): 4
SPOT peptide array binding signal intensity (CaBzz1-D1): 123
SPOT peptide array binding signal intensity (CaBzz1-D2): 93
SPOT peptide array binding signal intensity (CaCyk3): 3
SPOT peptide array binding signal intensity (CaFus1): 65
SPOT peptide array binding signal intensity (CaHof1): 1
SPOT peptide array binding signal intensity (CaHse1): ≤ 0
SPOT peptide array binding signal intensity (CaLsb1): ≤ 0
SPOT peptide array binding signal intensity (CaLsb4): ≤ 0
SPOT peptide array binding signal intensity (CaMyo5): 1.5
SPOT peptide array binding signal intensity (CaNbp2): 28.5
SPOT peptide array binding signal intensity (CaRvs167): 0.5
SPOT peptide array binding signal intensity (CaRvs167-3): 1
SPOT peptide array binding signal intensity (CaSho1): 8
SPOT peptide array binding signal intensity (CaSla1-D1-D2): ≤ 0
SPOT peptide array binding signal intensity (CaSla1-D3): 1.25
SPOT peptide array binding signal intensity (ScAbp1): ≤ 0
SPOT peptide array binding signal intensity (ScBbc1): 8.5
SPOT peptide array binding signal intensity (ScBem1-D1): 57
SPOT peptide array binding signal intensity (ScBzz1-D1): 22
SPOT peptide array binding signal intensity (ScBzz1-D2): 19
SPOT peptide array binding signal intensity (ScCyk3): 2
SPOT peptide array binding signal intensity (ScFus1): ≤ 0
SPOT peptide array binding signal intensity (ScHof1): ≤ 0
SPOT peptide array binding signal intensity (ScHse1): ≤ 0
SPOT peptide array binding signal intensity (ScLsb1): ≤ 0
SPOT peptide array binding signal intensity (ScLsb2): 3.5
SPOT peptide array binding signal intensity (ScLsb3): 4
SPOT peptide array binding signal intensity (ScLsb4): 11.5
SPOT peptide array binding signal intensity (ScMyo3): 0.5
SPOT peptide array binding signal intensity (ScMyo5): 4.5
SPOT peptide array binding signal intensity (ScNbp2): 1
SPOT peptide array binding signal intensity (ScPex13): 1
SPOT peptide array binding signal intensity (ScRvs167): ≤ 0
SPOT peptide array binding signal intensity (ScSho1): 14
SPOT peptide array binding signal intensity (ScSla1-D1-D2): ≤ 0
SPOT peptide array binding signal intensity (ScSla1-D3): 22.2
SPOT peptide array binding signal intensity (SpAbp1-D1): 8
SPOT peptide array binding signal intensity (SpBbc1): 3
SPOT peptide array binding signal intensity (SpBzz1-D1): 116
SPOT peptide array binding signal intensity (SpBzz1-D2): 1.5
SPOT peptide array binding signal intensity (SpCyk3): 3.5
SPOT peptide array binding signal intensity (SpHof1): 1.25
SPOT peptide array binding signal intensity (SpHof1-2): 0.5
SPOT peptide array binding signal intensity (SpHof1-3): 1
SPOT peptide array binding signal intensity (SpHse1): 21.2
SPOT peptide array binding signal intensity (SpLsb1): ≤ 0
SPOT peptide array binding signal intensity (SpLsb4): ≤ 0
SPOT peptide array binding signal intensity (SpMyo1): ≤ 0
SPOT peptide array binding signal intensity (SpNbp2): ≤ 0
SPOT peptide array binding signal intensity (SpPex13): ≤ 0
SPOT peptide array binding signal intensity (SpRvs167): 1.33
SPOT peptide array binding signal intensity (SpSla1-D1-D2): 2
SPOT peptide array binding signal intensity (SpSla1-D3): 1
